The values that follow come from PubChem BioAssay (NCI).

About 83,000 compounds went through this panel and 20% of them were active in at least one assay; those are over-represented in the sample as a whole.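 How to read the values: 0–100, growth inhibition (40 = 60% inhibited); 0, no net growth; -100 to 0, cell death (-40 = 40% of starting cells died; -100 = all dead).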 A number with no mark means an inactive call. The source made the active and inactive calls. The calls were made as follows: active = growth percent below 10; inactive = the rest.

The test system of this test is HT29 colon. Nature of the test: NCI-60 one-dose screen, 48 h (100 = growth as untreated, 0 = no growth, -100 = all killed). The following applies: 10 µM unless noted.
On to `Cc1cc2nc3c4cc(Cl)ccc4n(CC(=O)NCCN(C)C)c3nc2cc1C`, for which the growth is -75.5% (active).
The same measure for `COc1cc(/C=C/C(=O)c2ccc(C)cc2)ccc1Oc1nc(NCCO)nc(N2CCOCC2)n1`: 19.4%; for `O=C(N/N=C/c1ccc(Cl)s1)c1[nH]c2ccc(Br)cc2c1-c1ccccc1`: 3.1% (active); for `NS(=O)(=O)c1cccc(Nc2nc(SCC(=O)c3ccc([N+](=O)[O-])cc3)nc3ccccc23)c1`: 71.2%.
The same measure for `Nc1c(C(=O)c2ccc(Br)cc2)oc2nc(-c3cnccn3)cc(-c3cccs3)c12`: 111%; for `O=C(N/N=C/c1ccc([N+](=O)[O-])o1)c1[nH]c2ccc(Br)cc2c1-c1ccccc1`: 9.21% (active); for `O=C(N/N=C/c1ccc([N+](=O)[O-])s1)c1[nH]c2ccc(Br)cc2c1-c1ccccc1`: -22.4% (active).
The same measure for `C#Cc1nc(C2=C(C)C(O)/C(=N/O)C2)cs1` (centres undefined): 113%.
With `COc1cc(/C=C/C(=O)c2cc(OC)c(OC)c(OC)c2)ccc1OCc1ccccc1`, the growth is 5.03% (active).
`CCCC(=O)NC(c1ccc(N(CC)CC)cc1)c1cc(C)c2cccnc2c1O` (centres undefined): the growth is 36.4%.
The same measure for `CN1CCc2c(sc3ncnc(N/N=C/c4ccc(Cl)c(Cl)c4)c23)C1`: -46.6% (active); for `O=C(N/N=C/c1ccc[nH]1)c1[nH]c2ccc(Br)cc2c1-c1ccccc1`: 6.16% (active); for `COC(=O)C1CCCN(S(=O)(=O)/N=C2\NC(=O)NC2=C(Cl)Cl)C1` (centres undefined): 116%.
`C=CCn1c(SCC(=O)c2ccccc2)nnc1-c1c[nH]c2ccccc12`: the growth is 112%.
